Among the data in PubChem BioAssay (EPA / NIEHS) are outcome and AC50 values, retold here.

Molecules are shown by their SMILES. Inconclusive results are not listed. The source made the active and inactive calls. How the source made its calls: active means hit-call score of the fitted dose curve at least 0.9, where 1 is the maximum; inconclusive means response in the unintended direction; inactive means score below 0.9.

For orientation: AC50 means the concentration giving half of the maximal activity seen.

Sequence of Luciferin 4-monooxygenase (Photinus pyralis) (P08659 whole entry, looked up): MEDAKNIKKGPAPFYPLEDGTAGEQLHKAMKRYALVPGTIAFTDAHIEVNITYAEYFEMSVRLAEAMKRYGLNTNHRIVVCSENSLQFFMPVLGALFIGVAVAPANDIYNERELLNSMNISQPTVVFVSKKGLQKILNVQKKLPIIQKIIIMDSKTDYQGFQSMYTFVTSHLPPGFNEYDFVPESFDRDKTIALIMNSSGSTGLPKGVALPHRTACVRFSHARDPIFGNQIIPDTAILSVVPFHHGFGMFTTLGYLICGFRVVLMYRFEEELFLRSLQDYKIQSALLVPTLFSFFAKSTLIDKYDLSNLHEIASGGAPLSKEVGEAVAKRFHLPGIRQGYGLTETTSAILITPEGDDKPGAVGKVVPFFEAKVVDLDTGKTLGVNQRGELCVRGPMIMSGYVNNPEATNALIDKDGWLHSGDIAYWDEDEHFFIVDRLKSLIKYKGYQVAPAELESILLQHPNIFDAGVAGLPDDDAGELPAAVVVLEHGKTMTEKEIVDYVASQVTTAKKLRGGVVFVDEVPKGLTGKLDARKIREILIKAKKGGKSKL

The target in this test is Luciferin 4-monooxygenase (Photinus pyralis) (UniProt P08659). Nature of the test: CCTE_Simmons_QuantiLum_inhib_2: CCTE's Firefly Luciferase Inhibition Assay, Simmons Lab (AID 2283767).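 On AC50: potency for inhibitors that lower luciferase luminescence relative to DMSO.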 As to the method:
CCTE_Simmons_QuantiLum_inhib_2 is a biochemical, single-readout assay that uses purified luciferase enzyme in a cell-free assay.Measurements were taken 0.5 hour after chemical dosing in a 384-well plate.CCTE_Simmons_QuantiLum_inhib_2 is the assay component measured from the CCTE_Simmons_QuantiLum_inhib_2 assay. It is designed to make measurements of enzyme activity, a form of enzyme reporter, as detected with bioluminescence signals by Luciferase-coupled Quantilum levels technology. This is a secondary assay to CCTE_Simmons_AUR_TPO to evaluate nonspecific enzyme inhibition.Data from the assay component CCTE_Simmons_QuantiLum_inhib_2 was analyzed at the endpoint, CCTE_Simmons_QuantiLum_inhib_2, in the positive analysis fitting direction relative to DMSO as the negative control and baseline of activity. Using a type of enzyme reporter, measures of enzyme activity for loss-of-signal activity can be used to understand inhibition of firefly luciferase. This is an assay endpoint to indicate nonspecific protein inhibition for comparison to aeid 1508 for thyroperoxidase inhibition. To generalize the intended target to other relatable targets, this assay endpoint is annotated to the oxidoreductase intended target family, where the subfamily is monooxygenase.
Quanti-Lum recombinant luciferase (Promega; Madison, Wisconsin) was diluted to 76.9 ng/ml with 200mM potassium phosphate buffer supplemented with 1 mg/ml bovine serum albumin and 65ul (5ng recombinant luciferase) per well was dispensed into opaque, white 384-well plates (Greiner, BioExpress) using an automated liquid handler (BioTek MicroFlo) with a plastic 5 ul tubing cassette. Test compounds were administered using the HDRT as described earlier to achieve a 0.5% final DMSO concentration. Microplates were incubated at 37C in the dark for 30min to mimic the AUR-TPO assay conditions. Luciferase detection reagent (25 ul per well; 9.2 mM dithiothreitol, 75uM Coenzyme A, 147uM dATP, 150uM D-luciferin, 8.9 mM Tricine, 297uM (MgCO3)4.Mg(OH)2.5H20, 742uM MgSO4, 27.8uM EDTA, pH 7.8, final assay concentrations) was then added using a BMG Clariostar plate reader equipped with syringe injectors (BMG LabTech; GmbH). Plates were read using a kinetic luminescence protocol (top read) whereby each well was individually injected with luciferase detection reagent immediately prior to measurement. Three biological replicates of technical singles were run for every chemical concentration tested. A titrated range of LUCINH2 served as a positive control on each plate of the luciferase inhibition screening assay. Test chemicals were administered as a titrated series of 8 concentrations from 5 nM up to 87.5 uM [final] for 30 minutes prior to single endpoint detection. Dimethylsulfoxide [DMSO] was used as the vehicle control. Luciferase Inhibitor I [2-(5-(2-Methoxyphenyl)-1,2,4-oxadiazol-3-yl)pyridine] was used as the positive control and was administered as a titrated series of 8 concentrations from 1 nM up to 100 uM [final].
As for `O=C1OC(c2ccc(O)cc2)(c2ccc(O)cc2)c2ccccc21`, the call was inactive.
Same read-out and setting: the value for `CCCCCCCCCCCCCCOS(=O)(=O)O` was “inactive”; that for `Cc1cc(Cc2ccc(N)c(C)c2)ccc1N` was “inactive”.
Still for that read-out and setting: the result for `O=C1c2c(O)cccc2Cc2cccc(O)c21` reads “inactive”; that for `Oc1ccc(O)cc1`, “inactive”.
`COC(=O)[C@H]1[C@H]2C[C@@H]3c4[nH]c5cc(OC)ccc5c4CCN3C[C@H]2C[C@@H](OC(=O)c2cc(OC)c(OC)c(OC)c2)[C@@H]1OC`: the call was inactive.
The same measure, in the same setting: the result for `O=C1O[C@H]([C@H](O)CO)C(O)=C1O` reads “inactive”; that for `Oc1ccccc1O`, “inactive”.
Regarding `O=Cc1ccccc1C=O`, the AC50 is 53.8 µM (active).
With `C/C=C/c1ccc(OC)cc1`, the outcome was inactive.
On the same count and under the same terms, the value for `Cc1c(C)c2c(c(C)c1O)CCC(C)(COc1ccc(CC3SC(=O)NC3=O)cc1)O2` (stereo not drawn) was “inactive”.
Same read-out and setting: the result for `S=c1[nH]c2ccccc2s1` reads “inactive”; that for `Cc1occc(=O)c1O`, “inactive”; that for `C/C=C/C=C/C(=O)O`, “inactive”.
On the same count and under the same terms, the value for `Cc1cc(SC2=C(O)C[C@@](CCc3ccc(N)cc3)(C(C)C)OC2=O)c(C(C)(C)C)cc1CO` was “inactive”; that for `Cc1ccc(C(C)(C)C)c(O)c1` was “inactive”.
Consider `CC(C)NCC(O)c1ccc(O)c(O)c1` (stereo not drawn), for which the compound was called inactive.
For `Nc1nc(=S)c2[nH]cnc2[nH]1`, the concentration at half-maximal activity (AC50) was 11.2 µM (active).
